Results on ten molecules are retold here after PubChem BioAssay (EPA / NIEHS).

Inconclusive results are not listed. The source made the active and inactive calls. How the source made its calls, unless noted: active means hit-call score of the fitted dose curve at least 0.9, where 1 is the maximum; inconclusive means response in the unintended direction; inactive means score below 0.9.

Assay [1] addresses Steroid hormone receptor ERR1 (Homo sapiens) (UniProt P11474). As to the kind of experiment: ATG_ERRa_TRANS: Attagene TRANS-FACTORIAL HepG2 Assay for human Estrogen-Related Receptor alpha (ERRa) (AID 2282971). As to conditions: HepG2 Attagene TRANS reporter, ERRa transactivation. In outline:
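Reporter transcripts from ERRa-Gal4 chimera activity measured in transiently transfected human HepG2 cells 24 hours after dosing, using RT-PCR with 6-FAM primer extension, HpaI digestion and capillary electrophoresis; DMSO is baseline.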

The target in assay [2] is Bile acid receptor (Homo sapiens) (UniProt Q96RI1). Kind of assay: ATG_FXR_TRANS: Attagene TRANS-FACTORIAL HepG2 Assay for Farnesoid X Receptor (FXR) (AID 2282979).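 Further: hits raise reporter mRNA above DMSO so AC50 marks FXR activation.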 Conditions: HepG2 Attagene TRANS FXR-GAL4 reporter transcription. In a few lines:
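Reporter transcripts from transfected HepG2 cells were measured 24 h after dosing, using RT-PCR with capillary electrophoresis of 6-FAM-labelled fragments. The read-out reflects activity of exogenous FXR-Gal4 chimera on GAL4-UAS units, with induction relative to DMSO.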

Assay [3] can be described thus: BSK_3C_uPAR: BioMAP Diversity Plus: 3C Assay for Urokinase-type plasminogen activator receptor (uPAR) Biomarker Activity (AID 2282998; active means hit-call score of the fitted dose curve at least 0.9, where 1 is the maximum; inactive means score below 0.9). As to conditions: BioMAP 3C HUVEC, uPAR biomarker ELISA; actives raise or lower the signal. In a few lines:
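Readout: ELISA for surface uPAR. System: human umbilical vein endothelial primary cells, 24 h after chemical exposure. Analysis: bidirectional fit, DMSO baseline.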

Read-out in assay [4]: Monocyte Chemoattractant Protein-1 (MCP1), CCL2 (gene 6347)
Kind of assay: BSK_4H_MCP1: BioMAP Diversity Plus: 4H Assay for Monocyte Chemoattractant Protein-1 (MCP1) Biomarker Activity (AID 2283018; active means hit-call score of the fitted dose curve at least 0.9, where 1 is the maximum; inactive means score below 0.9). As to conditions: primary human endothelial cells (HUVEC); actives raise or lower the signal. In a few lines: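 HUVEC primary cells, 24 h post-dose, MCP-1 by ELISA. Gain or loss of signal fitted bidirectionally vs DMSO baseline. Cytotoxicity: SRB stain (0.1% after 10% TCA fixation), read 560 nm, parallel cultures.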

Read-out in assay [5]: Monokine induced gamma interferon (MIG), CXCL9 (gene 4283)
As to the kind of experiment: BSK_3C_MIG: BioMAP Diversity Plus: 3C Assay for Monokine induced gamma interferon (MIG) Biomarker Activity (AID 2283021; active means hit-call score of the fitted dose curve at least 0.9, where 1 is the maximum; inactive means score below 0.9). Conditions: primary human endothelial cells (HUVEC); actives raise or lower the signal. In outline:
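HUVEC, 3C system; 24 h chemical exposure; MIG by ELISA; bidirectional fit vs DMSO baseline.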

Read-out in assay [6]: Urokinase-type plasminogen activator receptor (uPAR), PLAUR (gene 5329)
As to the kind of experiment: BSK_4H_uPAR: BioMAP Diversity Plus: 4H Assay for Urokinase-type plasminogen activator receptor (uPAR) Biomarker Activity (AID 2283030; active means hit-call score of the fitted dose curve at least 0.9, where 1 is the maximum; inactive means score below 0.9). Conditions: primary human endothelial cells (HUVEC); actives raise or lower the signal. In a few lines:
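uPAR level read by ELISA on HUVEC cultures (BioMAP 4H) 24 h post-dosing, analyzed for gain or loss relative to DMSO. Parallel SRB staining assessed overt cytotoxicity.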

Read-out in assay [7]: Plasminogen activator inhibitor-1 (PAI1), SERPINE1 (gene 5054)
Kind of assay: BSK_BE3C_PAI1: BioMAP Diversity Plus: BE3C Assay for Plasminogen activator inhibitor-1 (PAI1) Biomarker Activity (AID 2283037; active means hit-call score of the fitted dose curve at least 0.9, where 1 is the maximum; inactive means score below 0.9). As to conditions: primary human bronchial epithelial cells; actives raise or lower the signal. In outline:
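ELISA read-out of PAI-1 from human bronchial epithelial primary cells, 24 h post-dosing; bidirectional curve fit vs DMSO baseline, gain or loss of signal scored.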

Read-out in assay [8]: Tissue plasminogen activator (tPA), PLAT (gene 5327)
Kind of assay: BSK_BE3C_tPA: BioMAP Diversity Plus: BE3C Assay for Tissue plasminogen activator (tPA) Biomarker Activity (AID 2283041; active means hit-call score of the fitted dose curve at least 0.9, where 1 is the maximum; inactive means score below 0.9;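 further: tPA level quantified by ELISA one day after compound addition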). Conditions: primary human bronchial epithelial cells; actives raise or lower the signal. In a few lines: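 ELISA read-out of tPA on human primary bronchial epithelial cells, 24 h post-dosing; bidirectional fit vs DMSO negative control/baseline.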

Read-out in assay [9]: Thrombomodulin, THBD (gene 7056)
As to the kind of experiment: BSK_CASM3C_Thrombomodulin: BioMAP Diversity Plus: CASM3C Assay for Thrombomodulin Biomarker Activity (AID 2283051; active means hit-call score of the fitted dose curve at least 0.9, where 1 is the maximum; inactive means score below 0.9;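 further: thrombomodulin protein level measured by ELISA 24 h after dosing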). As to conditions: primary human coronary artery smooth muscle cells; actives raise or lower the signal.

Assay [10] has as its target Estrogen-related receptor gamma (Homo sapiens) (UniProt P62508). As to the kind of experiment: ATG_ERRg_TRANS: Attagene TRANS-FACTORIAL HepG2 Assay for human Estrogen-Related Receptor gamma (ERRg) (AID 2282977).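 Further: hits increase reporter signal over DMSO so potencies reflect activators.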 Conditions: HepG2 Attagene TRANS reporter, ERRg transactivation. In a few lines:
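Readout: fluorescent reporter-mRNA fragments resolved by capillary electrophoresis after RT-PCR and HpaI cut. Cells: transiently transfected HepG2 carrying GAL4-UAS reporters driven by exogenous NR-Gal4 chimeras, dosed 24 h. Activity fitted upward relative to DMSO baseline.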

Assay [11] concerns the target Estrogen receptor beta (Homo sapiens) (UniProt Q92731). As to the kind of experiment: OT_ER_ERbERb_0480: Odyssey Thera (OT) 8-hour HEK293T Protein-Complementation Assay for Estrogen Receptor-beta/-beta Homodimer (AID 2283357). In outline:
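ER-beta LBD homodimer PCA stably expressed in HEK293T; 8 h compound exposure, then formaldehyde fixation and Draq5 staining. Gain in nuclear/cytoplasmic fluorescence intensity versus DMSO vehicle, read on laser scanning cytometer.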

Assay [12] has the same target. Kind of assay: OT_ER_ERbERb_1440: Odyssey Thera (OT) 24-hour HEK293T Protein-Complementation Assay for Estrogen Receptor-beta/-beta Homodimer (AID 2283380).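 Further: scored as signal increase over DMSO baseline for both agonists and antagonists.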 In outline: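 Fluorescence increase, nuclear for agonists or whole-cell for antagonists, relative to DMSO vehicle, quantified by laser scanning cytometer after fixation and Draq5 staining. Readout from 24 h treatment of HEK293T cells carrying complementation-paired ER beta LBD (aa 310-547).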

For assay [13], the target named is Retinoic acid receptor RXR-alpha (Homo sapiens) (UniProt P19793). Kind of assay: OT_NURR1_NURR1RXRa_0480: Odyssey Thera (OT) 8-hour HEK293T Protein Complementation Assay for Nurr1/retinoid X receptor (RXR) (AID 2283385). In outline:
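Read-out: fluorescence from protein-fragment complementation between Nurr1 and RXRα in human HEK293T cells, 8 h after dosing. DMSO served as negative control; increased signal counted as activity.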

For assay [14] the target is unchanged. Kind of assay: OT_NURR1_NURR1RXRa_1440: Odyssey Thera (OT) 24-hour HEK293T Protein Complementation Assay for Nurr1/retinoid X receptor (RXR) (AID 2283386). In outline: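 Fluorescence PCA read-out; HEK293T; 24 h post-dose; bait/prey fused to reporter fragments; gain-of-signal fit vs DMSO negative control.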
In assay [15] the target is Peroxisome proliferator-activated receptor gamma (Homo sapiens) (UniProt P37231). As to the kind of experiment: OT_PPARg_PPARgSRC1_1440: Odyssey Thera (OT) 24-hour Protein-Complementation Assay for Peroxisome Proliferator-activated Receptor Gamma/ SRC-1 Co-activator (AID 2283388).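 Further: nuclear to cytoplasmic ratio of reconstituted Venus YFP fluorescence in fixed imaged cells.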 In outline: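 Readout is the 488 nm N/C fluorescence ratio from fixed, Draq5-stained HEK293T cells after 24 h compound exposure. Cells carried transiently transfected PPARg and SRC-1 fused to Venus fragments, transfected 48 h before treatment.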

Assay [16] is described as follows: ACEA_AR_agonist_AUC_viability: ACEA Biosciences xCELLigence Real-Time Cell Analysis on Androgen Receptor Agonism for Viability (AID 2283775).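 On AC50: viability read 80 hours after compound addition.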 In outline:
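Viability endpoint from xCELLigence impedance in 22Rv1 prostate cells at 80 h. Eight-point series, 100 uM maximum final.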

A short description of assay [17]: ACEA_AR_antagonist_AUC_viability: ACEA Biosciences xCELLigence Real-Time Cell Analysis on Androgen Receptor Antagonism for Viability (AID 2283776).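 Further: 22Rv1 human prostate cancer cells growing on impedance electrode plates; area under impedance growth curve at 80 h after dosing as viability; hits lower the growth signal relative to DMSO meaning cytotoxicity.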 In a few lines:
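Impedance read-out (RT-CES): area under growth curve at 80 h post-dose, loss of signal scored vs DMSO baseline. 22Rv1 cells; 8-pt 1:4 series, top 100 uM final, ≤0.5% DMSO; biological duplicate.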

The nature of assay [18]: ACEA_ER_AUC_viability: ACEA Biosciences xCELLigence Real-Time Cell Analysis on Estrogen Receptor Agonism for Viability (AID 2283782).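 Further: hit means loss of impedance signal meaning reduced cell growth or viability.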 In outline: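 Viability endpoint: reduced impedance area under the curve relative to DMSO, recorded by real-time electrode sensing over ~80 h of continuous exposure. Duplicate plates of T47D in hormone-depleted medium; eight concentrations, 1:4 dilutions, 100 uM maximum.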

Assay [19] in a line: CCTE_Harrill_HTTr_Viability_MCF7: CCTE's 6-hour Cell Viability Assessment for the High-Throughput Transcriptomics (HTTr) Platform, in MCF-7 cells cultured in DMEM + 10% fetal bovine serum, Harrill Lab (AID 2284010; active means hit-call score of the fitted dose curve at least 0.9, where 1 is the maximum; inactive means score below 0.9). In a few lines:
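PI exclusion, high-content imaging; 8-pt dilution series, 6 h exposure; bidirectional fit vs DMSO (neg. ctrl/baseline); gain of signal = loss of membrane integrity.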

A short description of assay [20]: ATG_ERE_CIS: Attagene CIS-FACTORIAL HepG2 Assay for Estrogen Response Element (ERE) (AID 2282940; active means hit-call score of the fitted dose curve at least 0.9, where 1 is the maximum; inactive means score below 0.9). As to conditions: HepG2 ERE cis-reporter, Attagene RNA transcript; actives raise or lower the signal. In a few lines:
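Measuring endogenous transcription factor output, the assay doses transfected HepG2 cells for 24 hours and quantifies reporter transcripts by fluorescent RT-PCR and capillary electrophoresis, with DMSO as baseline.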

Estrogen receptor beta (Homo sapiens), sequence (Q92731 whole entry, looked up, the tested form may be a part): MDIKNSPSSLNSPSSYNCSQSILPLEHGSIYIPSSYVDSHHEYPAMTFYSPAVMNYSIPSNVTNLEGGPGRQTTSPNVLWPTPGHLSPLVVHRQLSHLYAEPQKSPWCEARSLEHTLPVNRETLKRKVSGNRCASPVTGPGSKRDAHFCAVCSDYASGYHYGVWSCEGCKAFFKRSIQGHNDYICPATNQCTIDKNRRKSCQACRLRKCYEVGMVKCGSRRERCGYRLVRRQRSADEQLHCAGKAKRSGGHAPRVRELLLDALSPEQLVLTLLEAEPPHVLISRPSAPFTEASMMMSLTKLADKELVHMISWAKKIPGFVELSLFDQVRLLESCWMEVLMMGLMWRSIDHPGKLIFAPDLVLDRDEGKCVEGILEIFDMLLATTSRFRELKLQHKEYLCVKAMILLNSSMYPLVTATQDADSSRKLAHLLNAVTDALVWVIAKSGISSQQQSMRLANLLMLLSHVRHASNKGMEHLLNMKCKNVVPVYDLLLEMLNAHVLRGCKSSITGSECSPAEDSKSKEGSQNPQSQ
Bile acid receptor (Homo sapiens), sequence (Q96RI1 whole entry, looked up, the tested form may be a part): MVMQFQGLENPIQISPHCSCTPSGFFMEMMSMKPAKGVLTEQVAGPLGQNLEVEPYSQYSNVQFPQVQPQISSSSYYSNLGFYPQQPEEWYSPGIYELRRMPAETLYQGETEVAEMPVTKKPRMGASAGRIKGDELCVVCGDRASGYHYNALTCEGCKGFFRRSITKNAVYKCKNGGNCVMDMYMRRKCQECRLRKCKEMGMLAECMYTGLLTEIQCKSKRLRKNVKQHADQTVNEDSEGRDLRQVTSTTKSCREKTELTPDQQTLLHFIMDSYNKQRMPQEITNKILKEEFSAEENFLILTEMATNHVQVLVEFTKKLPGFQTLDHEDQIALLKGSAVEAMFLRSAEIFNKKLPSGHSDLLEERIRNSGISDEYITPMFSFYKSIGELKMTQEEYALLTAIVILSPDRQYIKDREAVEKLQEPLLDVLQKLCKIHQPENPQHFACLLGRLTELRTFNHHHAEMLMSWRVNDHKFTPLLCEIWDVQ
Estrogen-related receptor gamma (Homo sapiens), sequence (P62508 whole entry, looked up, the tested form may be a part): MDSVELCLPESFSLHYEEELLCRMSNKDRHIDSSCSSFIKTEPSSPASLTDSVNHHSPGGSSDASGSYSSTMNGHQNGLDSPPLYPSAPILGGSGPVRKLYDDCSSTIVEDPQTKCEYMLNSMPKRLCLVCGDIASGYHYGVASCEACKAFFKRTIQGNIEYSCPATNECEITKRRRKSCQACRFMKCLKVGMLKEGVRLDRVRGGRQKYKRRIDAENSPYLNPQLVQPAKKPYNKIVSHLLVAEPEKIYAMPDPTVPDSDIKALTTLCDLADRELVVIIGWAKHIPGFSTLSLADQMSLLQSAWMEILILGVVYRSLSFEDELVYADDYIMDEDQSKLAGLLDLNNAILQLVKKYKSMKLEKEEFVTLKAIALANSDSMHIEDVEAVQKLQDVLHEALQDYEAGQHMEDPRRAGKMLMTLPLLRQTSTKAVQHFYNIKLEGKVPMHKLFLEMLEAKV
Steroid hormone receptor ERR1 (Homo sapiens), sequence (P11474 whole entry, looked up, the tested form may be a part): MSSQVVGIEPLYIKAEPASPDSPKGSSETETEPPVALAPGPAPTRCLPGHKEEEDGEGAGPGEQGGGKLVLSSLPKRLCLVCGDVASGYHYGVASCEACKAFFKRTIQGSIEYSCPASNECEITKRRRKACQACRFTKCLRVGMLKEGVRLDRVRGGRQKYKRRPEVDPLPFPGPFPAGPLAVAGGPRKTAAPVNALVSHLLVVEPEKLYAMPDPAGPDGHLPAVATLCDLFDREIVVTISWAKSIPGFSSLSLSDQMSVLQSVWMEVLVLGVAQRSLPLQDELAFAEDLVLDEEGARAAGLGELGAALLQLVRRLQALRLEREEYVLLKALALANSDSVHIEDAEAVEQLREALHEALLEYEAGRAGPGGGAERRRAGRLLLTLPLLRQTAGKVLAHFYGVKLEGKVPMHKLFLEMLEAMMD
Retinoic acid receptor RXR-alpha (Homo sapiens), sequence (P19793 whole entry, looked up, the tested form may be a part): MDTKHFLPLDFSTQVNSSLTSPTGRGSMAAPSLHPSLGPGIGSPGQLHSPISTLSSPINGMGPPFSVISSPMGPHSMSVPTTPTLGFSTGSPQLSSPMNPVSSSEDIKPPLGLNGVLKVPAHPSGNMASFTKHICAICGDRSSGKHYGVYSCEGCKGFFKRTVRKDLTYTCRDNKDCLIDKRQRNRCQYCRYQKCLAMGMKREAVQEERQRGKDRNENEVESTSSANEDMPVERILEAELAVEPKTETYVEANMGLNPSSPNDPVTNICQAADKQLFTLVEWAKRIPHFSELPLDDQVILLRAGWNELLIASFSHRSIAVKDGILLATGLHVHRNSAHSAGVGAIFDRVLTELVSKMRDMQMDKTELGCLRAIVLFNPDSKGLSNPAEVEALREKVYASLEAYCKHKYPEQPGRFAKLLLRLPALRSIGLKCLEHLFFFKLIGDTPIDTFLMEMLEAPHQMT
Peroxisome proliferator-activated receptor gamma (Homo sapiens), sequence (P37231 whole entry, looked up, the tested form may be a part): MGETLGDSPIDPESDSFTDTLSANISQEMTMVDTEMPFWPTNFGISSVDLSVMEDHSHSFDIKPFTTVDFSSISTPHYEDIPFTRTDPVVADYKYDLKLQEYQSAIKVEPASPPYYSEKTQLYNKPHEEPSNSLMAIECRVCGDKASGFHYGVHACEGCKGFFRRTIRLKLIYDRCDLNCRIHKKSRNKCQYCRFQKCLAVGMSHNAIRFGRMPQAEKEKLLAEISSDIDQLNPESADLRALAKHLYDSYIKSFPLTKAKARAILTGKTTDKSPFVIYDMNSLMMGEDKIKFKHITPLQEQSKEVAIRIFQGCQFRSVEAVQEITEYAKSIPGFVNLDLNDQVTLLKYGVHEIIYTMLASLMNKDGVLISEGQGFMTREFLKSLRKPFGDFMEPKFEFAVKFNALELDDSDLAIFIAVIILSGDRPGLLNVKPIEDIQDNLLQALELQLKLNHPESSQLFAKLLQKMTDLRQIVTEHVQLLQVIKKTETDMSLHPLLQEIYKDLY

Consider `CC(C)COP(=O)(OCC(C)C)OCC(C)C`, for which the molecule was called inactive in [1], in [2], in assay [3], in assay [4], in [5] and in [6]. Moreover, the outcome in [7], in [8] and in assay [9] was inactive.

On to `C=CC(=O)OCC(CC)CCCC` (stereo not drawn), for which the result in [1], in [10], in assay [3], in [4], in assay [5] and in assay [6] was inactive. Moreover, the result in assay [7], in assay [8], in [9], in assay [11], in [12] and in assay [13] was inactive. Moreover, the outcome in assay [14], in assay [15], in assay [17], in [18] and in assay [19] was inactive. Besides, the AC50 in [16] was 4.45 µM (active).

Turning to `CN(C)C(=O)C(c1ccccc1)c1ccccc1`, the result in [11], in assay [12], in assay [13], in assay [14], in assay [15] and in [16] was inactive. For the same molecule, the molecule was classed as inactive in [17] and in assay [19].

`Nc1ccc(Cl)c(Cl)c1`: the result in [10], in assay [11], in [12], in [13], in assay [14] and in assay [15] was inactive. Besides, the molecule was classed as inactive in assay [16] and in [19]. The half-maximal activity concentration (AC50) in assay [17] was 1.14 µM (active).

Turning to `O=C(O)c1cc[c]([Hg][Cl])cc1`, the call in [20] was inactive.

Turning to `C=COCCCl`, the result in [20], in assay [1], in assay [10], in assay [2] and in [19] was inactive.

`O=CNC(N1CCN(C(NC=O)C(Cl)(Cl)Cl)CC1)C(Cl)(Cl)Cl` (stereo not drawn): the call in [20], in assay [1], in [10], in assay [12], in assay [13] and in assay [15] was inactive. Further, the call in assay [16], in assay [17] and in [18] was inactive.

With `O=c1c2ccccc2c(=O)c2c1cc(Cl)c1[nH]c3c([nH]c12)c(Cl)cc1c(=O)c2ccccc2c(=O)c13`, the outcome in assay [20], in assay [10], in assay [2], in assay [3], in assay [4] and in assay [5] was inactive. Also, the result in assay [6], in [7] and in [8] was inactive. Besides, the concentration at half-maximal activity (AC50) in assay [9] is 6 µM (active); in assay [18], 6.28 µM (active).

As to `Cc1ccc(OP(=O)(Oc2ccc(C)cc2)Oc2ccc(C)cc2)cc1` (tested in a mixture with another compound), the outcome in assay [3], in assay [5], in [6], in assay [7], in [8] and in [9] was inactive. Moreover, the outcome in assay [14], in assay [15] and in assay [19] was inactive. In addition, the AC50 is 2.31 µM (active) in assay [4] and 15.5 µM (active) in [13].

Take `Cc1ccccc1CCl`: the molecule was called inactive in assay [10] and in assay [18].
